Values joined by “and” are separate entries in the source; they are usually repeats but may differ in a detail not shown here. Equal values may be shown once. Inconclusive results are not listed. Active and inactive are the calls of the source. Calls come from the whole dose curve; as a rule, active = well fitted curve in the direction sought with a large enough effect; inconclusive = small, poorly fitted or top-dose-only effect, or another doubt; inactive = no such curve, though single readings can be large; an effect the other way counts as inactive or inconclusive.
Columns and labels:
[1] = qHTS of pediatric cancer cell lines to identify multiple opportunities for drug repurposing: Primary screen for U-2 OS cells (AID 1347096); note: nearly all actives have a fitted effect of over 50% in size
Outline: (§1)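 Cells (500-1,000/well) rested 5 h, then received compounds for 48 h; metabolically active cells were measured by CellTiter-Glo luminescence. Final concentrations spanned up to 46 µM (MIPE, 11-point) or 0.59 nM-46 µM (NPC, 8-point) in primary screens, 11-point in follow-ups.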

[2] = qHTS of pediatric cancer cell lines to identify multiple opportunities for drug repurposing: Primary screen for Saos-2 cells (AID 1347097); note: nearly all actives have a fitted effect of over 40% in size
Outline: (§2)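 ATP-based luminescence (CellTiter-Glo) quantifies viability after a 48-hour exposure. Compounds are dosed across 8 or 11 final concentrations; DMSO and 2.3 µM bortezomib serve as controls.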

[3] = qHTS of pediatric cancer cell lines to identify multiple opportunities for drug repurposing: Primary screen for LAN-5 cells (AID 1347100)
Outline: as §1

[4] = qHTS of pediatric cancer cell lines to identify multiple opportunities for drug repurposing: Primary screen for BT-12 cells (AID 1347101); note: nearly all actives have a fitted effect of over 25% in size
Outline: as §1

[5] = qHTS of pediatric cancer cell lines to identify multiple opportunities for drug repurposing: Primary screen for Rh18 cells (AID 1347102); note: nearly all actives have a fitted effect of over 65% in size
Outline: as §1

[6] = qHTS of pediatric cancer cell lines to identify multiple opportunities for drug repurposing: Primary screen for OHS-50 cells (AID 1347103); note: nearly all actives have a fitted effect of over 40% in size
Outline: as §1

[7] = qHTS of pediatric cancer cell lines to identify multiple opportunities for drug repurposing: Primary screen for RD cells (AID 1347104); note: nearly all actives have a fitted effect of over 55% in size
Outline: as §2

[8] = qHTS of pediatric cancer cell lines to identify multiple opportunities for drug repurposing: Primary screen for MG 63 (6-TG R) cells (AID 1347105); note: nearly all actives have a fitted effect of over 50% in size
Outline: as §2

[9] = qHTS of pediatric cancer cell lines to identify multiple opportunities for drug repurposing: Primary screen for SK-N-SH cells (AID 1347098); note: nearly all actives have a fitted effect of over 65% in size
Outline: as §1

[10] = qHTS of pediatric cancer cell lines to identify multiple opportunities for drug repurposing: Primary screen for NB1643 cells (AID 1347099); note: nearly all actives have a fitted effect of over 50% in size
Outline: as §2

Measured: Potency
Potency is the fitted concentration of half-maximal effect.

OC(CN1CCC(Cc2ccc(F)cc2)CC1)c1ccc(Cl)cc1 (configuration not stated)
not listed: [9] | [10]
inactive: all other assays above

Cc1csc(NC(=O)c2sc3nc4c(c(C(F)(F)F)c3c2N)CCC4)n1
inactive: [1] | [2] | [3] | [4] | [8]

Fc1ccc(Cl)cc1-c1nc(Nc2ccncc2)c2nccnc2n1
not listed: [2] | [10]
inactive: all other assays above

CC1(C)SCCN(S(=O)(=O)c2ccc(OCC#CCO)cc2)[C@@H]1C(=O)NO
not listed: [9] | [10]
inactive: all other assays above

Nc1nc2[nH]cc(CCc3ccc(C(=O)N[C@@H](CCC(=O)O)C(=O)O)cc3)c2c(=O)[nH]1
not listed: [2] | [7] | [8]
inactive: all other assays above

O=C(Nc1ccc(F)c(C(F)(F)F)c1)Nc1nnc(-c2ccncc2)s1
inactive: [1] | [2] | [3] | [6]

CCN(CC)CCCC(C)Nc1nc(C)cc(Nc2ccc3nc(C)cc(N)c3c2)n1 (configuration not stated)
not listed: [2] | [6]
inactive: all other assays above

CC1(C)Cc2c(-c3ccccc3)c(-c3ccc(Cl)cc3)c(CC(=O)O)n2C1
inactive: [1] | [5]
active: [2] 33.2 µM

Nc1nc2ccc(OC(F)(F)F)cc2s1
inactive: [1] | [9] | [10] | [5] | [7] | [8]

CCN(c1ccccc1)c1cc(NC)[n+](C)c(C)n1
not listed: [3] | [9]
inactive: all other assays above

C[C@]12CC[C@H](O)CC1=CC[C@@H]1[C@H]2CC[C@]2(C)C(c3cccnc3)=CC[C@H]12
not listed: [2]
inactive: all other assays above

CC(C)(Sc1ccc(CCN(CCCCC2CCCCC2)C(=O)NC2CCCCC2)cc1)C(=O)O
active: [2] 23.5 µM | [3] 20.9 µM
inactive: [1] | [5] | [6]

C#Cc1cccc(Nc2ncnc3cc(OCCOC)c(OCCOC)cc23)c1
inactive: [1] | [7] | [8]
active: [2] 16.6 µM | [10] 5.9 µM | [4] 24.3 µM | [5] 18.7 µM | [6] 19.3 µM and 6.92 µM

CN(C)C(=O)c1ccc(S(=O)(=O)c2ccc(NC(=O)[C@@](C)(O)C(F)(F)F)c(Cl)c2)cc1
inactive: [1] | [9] | [3] | [5]
active: [4] 13.7 µM

O=C(Nc1cccnc1)N1CCC(Cc2cccc(Oc3ccc(C(F)(F)F)cn3)c2)CC1
active: [4] 10.9 µM | [6] 10.9 µM
inactive: [1] | [9] | [10] | [5] | [8]

O=C1[C@H](Cc2ccc(O)cc2)N2C(=O)CCN(C(=O)NCc3ccccc3)[C@H]2CN1Cc1cccc2ccccc12
inactive: [1]
active: [10] 2.96 µM | [3] 10.5 µM | [6] 4.85 µM | [7] 10.5 µM | [8] 3.72 µM

Cn1c(=O)c(F)c(Nc2ccc(I)cc2F)c2c(=O)n(C[C@@H](O)CO)cnc21
inactive: [6] | [8]
active: [1] 5.9 µM | [9] 6.81 µM | [5] 20.9 µM | [7] 0.0296 µM

CCCn1c(=O)c2[nH]c(C34CC5CC3C[C@@H](C5)C4)nc2n(CCC)c1=O
inactive: [1] | [9] | [4]

Cn1cc(-c2ccc3nnc(C(F)(F)c4ccc5ncccc5c4)n3n2)cn1
inactive: [1] | [10] | [7]

Cc1n[nH]c(C)c1Cc1sc2c(c1C(=O)N1C[C@H](O)CO1)c(=O)n(C)c(=O)n2CC(C)C
not listed: [2] | [3] | [10]
inactive: all other assays above

O=C1CCCC2=C1C(c1[nH]ncc1Cl)N=C(Nc1nc3ccccc3o1)N2 (configuration not stated)
inactive: [1] | [3] | [8]

COCCNCCCn1c(C(=O)CF)c(-c2ccc(C)cc2)c2c(N)ncnc21
inactive: [1] | [3] | [4] | [7]

CCOC(=O)C1=C[C@]2(CC)CCCN3CCc4c(n1c1ccccc41)[C@@H]32
active: [6] 24.3 µM
inactive: [1] | [10] | [4] | [5]

Cc1cc(C=c2sc3nc4ccccc4n3c2=O)c(C)n1-c1ccccc1
inactive: [1] | [9] | [3] | [4] | [7] | [8]

CNC(=O)c1ccc(C)c(-n2c(C)cc(OCc3ccc(F)cc3F)c(Br)c2=O)c1
active: [3] 20.9 µM | [6] 24.3 µM
inactive: [1] | [9] | [7]

O=C(c1cc(Cc2n[nH]c(=O)c3ccccc23)ccc1F)N1CCN(C(=O)C2CC2)CC1
inactive: [1] | [5]
active: [9] 21.5 µM | [3] 14.8 µM | [6] 24.3 µM

Cc1ccnc(NS(=O)(=O)c2ccc(NC(=O)Nc3ccc(S(=O)(=O)Nc4nccc(C)n4)cc3)cc2)n1
active: [4] 24.3 µM
inactive: [1] | [5] | [6] | [7] | [8]

CS(=O)(=O)c1ccc(C(=O)Nc2ccc(Cl)c(-c3ccccn3)c2)c(Cl)c1
inactive: [1] | [9] | [3] | [5] | [6] | [7]

OC[C@H](Cc1ccccc1)Nc1nc(Oc2ccc3c(c2)CCC3)nc2c1ncn2Cc1ccc(-c2ccccc2)cc1
inactive: [1] | [9] | [3] | [5] | [8]

CC1(C)CNc2cc(NC(=O)c3cccnc3NCc3ccncc3)ccc21
active: [3] 20.9 µM
inactive: [1] | [7]
